From PubChem BioAssay (EPA / NIEHS)
Several values for one entry are separate records, joined by “and”; a condition that tells them apart may be missing. Equal values may be shown once. Records with an inconclusive call do not appear. Where a structure was tested more than once in an assay, its records may differ in their call. Activity calls are given as the source filed them. How the source made its calls: active means hit-call score of the fitted dose curve at least 0.9, where 1 is the maximum; inconclusive means response in the unintended direction; inactive means score below 0.9.

Columns and labels:
[1] = ATG_XTT_Cytotoxicity: Cytotoxicity Assessment in the Attagene TRANS-FACTORIAL HepG2 Assay (AID 2283584);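 on AC50: cells exposed to compound for 24 h before reading; active means loss of viability signal versus DMSO baseline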
Procedure, shortened: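 XTT readout of cell number in transfected HepG2 cells, 24 h post-dosing; DMSO serves as negative control and baseline, with activity taken as loss of viability signal.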

[2] = TOX21_p53_BLA_p2_viability: Viability Assessment in the Tox21 HCT-116 p53 Agonism Beta-lactamase Assay, Phase 2 (AID 2283591);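 further: actives lower the ATP signal meaning cytotoxicity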
Procedure, shortened: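 HCT-116 p53-bla cells (4000/well) rested 5 h at 37C, then received compounds in DMSO (217-fold dilution) for 16 h at 37C, 5% CO2. After the CCF4 read, CellTiter-Glo was added; ATP luminescence was read after 30 min at room temperature.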

[3] = biological target: Cellular tumor antigen p53 (Homo sapiens) (UniProt P04637); assay: TOX21_p53_BLA_p3_ratio: Tox21 HCT-116 p53 Agonism Beta-lactamase Assay, Ratio, Phase 3 (AID 2283596)
Cellular tumor antigen p53 (Homo sapiens), sequence (P04637 whole entry, looked up): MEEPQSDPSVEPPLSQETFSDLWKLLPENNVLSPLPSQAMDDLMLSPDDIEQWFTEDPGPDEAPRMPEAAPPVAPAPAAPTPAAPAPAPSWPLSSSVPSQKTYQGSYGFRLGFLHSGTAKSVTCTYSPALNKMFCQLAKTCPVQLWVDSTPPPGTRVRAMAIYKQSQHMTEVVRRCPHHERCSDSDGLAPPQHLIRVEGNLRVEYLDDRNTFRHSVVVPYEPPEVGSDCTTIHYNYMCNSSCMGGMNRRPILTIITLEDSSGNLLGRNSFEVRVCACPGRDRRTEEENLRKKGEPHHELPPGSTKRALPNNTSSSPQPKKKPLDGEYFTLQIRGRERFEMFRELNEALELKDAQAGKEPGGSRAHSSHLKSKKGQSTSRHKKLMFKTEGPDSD
Procedure, shortened: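 Cells were seeded at 4000/well, rested 5 h at 37C, then dosed with DMSO compound solutions (217-fold dilution) for 16 h. CCF4-AM substrate was loaded for 2 h at room temperature, and the 460/530 nm emission ratio was fitted for gain of signal versus DMSO.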

[4] = TOX21_p53_BLA_p4_viability: Viability Assessment in the Tox21 HCT-116 p53 Agonism Beta-lactamase Assay, Phase 4 (AID 2283597);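 further: hits lower the luminescence signal meaning cytotoxicity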
Procedure, shortened: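 ATP content by CellTiter-Glo luminescence, 30 min RT, read after the beta-lactamase ratio step. Cells: HCT116, 4000/well, compound added after 5 h, exposure 16 h at 37C. Signal loss = reduced viability.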

[5] = biological target: Cellular tumor antigen p53 (Homo sapiens) (UniProt P04637); assay: TOX21_p53_BLA_p5_ratio: Tox21 HCT-116 p53 Agonism Beta-lactamase Assay, Ratio, Phase 5 (AID 2283599)
Procedure, shortened: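 HCT-116 cells carrying a p53-inducible beta-lactamase reporter were seeded at 4000 cells/well and dosed after 5 h with compound in DMSO (217-fold dilution). After 16 h at 37C, CCF4-AM substrate was added for 2 h, and the 460/530 nm emission ratio was scored as gain-of-signal versus DMSO.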

[6] = biological target: Cellular tumor antigen p53 (Homo sapiens) (UniProt P04637); assay: TOX21_p53_BLA_p4_ratio: Tox21 HCT-116 p53 Agonism Beta-lactamase Assay, Ratio, Phase 4 (AID 2283601)
Procedure, shortened: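 HCT116 cells carrying an inducible beta-lactamase reporter were plated at 4000 cells/well, rested 5 h, then exposed to compounds in DMSO (217-fold dilution) for 16 h at 37C. CCF4-AM substrate was loaded 2 h at room temperature; 460/530 nm emission ratio scored gain-of-signal versus DMSO.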

[7] = TOX21_p53_BLA_p3_viability: Viability Assessment in the Tox21 HCT-116 p53 Agonism Beta-lactamase Assay, Phase 3 (AID 2283593);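 further: cells exposed to compound for 16 h before reading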
Procedure, shortened: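 HCT-116 cells (4000/well) rested 5 h at 37C, then got DMSO compounds by pin tool (217-fold dilution) for 16 h at 37C, 5% CO2. After the bla read, CellTiter-Glo was added and luminescence read at 30 min, room temperature.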

[8] = TOX21_p53_BLA_p5_viability: Viability Assessment in the Tox21 HCT-116 p53 Agonism Beta-lactamase Assay, Phase 5 (AID 2283600)
Procedure, shortened: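 ATP luminescence (CellTiter-Glo, 30 min, RT) served as the viability read-out, with loss of signal indicating cytotoxicity. Compounds in DMSO were pinned at a 217-fold dilution onto 4000 cells/well and incubated 16 h, 37C.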

[9] = biological target: Cellular tumor antigen p53 (Homo sapiens) (UniProt P04637); assay: TOX21_p53_BLA_p2_ratio: Tox21 HCT-116 p53 Agonism Beta-lactamase Assay, Ratio, Phase 2 (AID 2283592)
Procedure, shortened: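 Readout: blue/green (460/530 nm) FRET emission ratio after 2 h CCF4-AM loading at room temperature, excitation 405 nm. HCT116 p53 bla cells, 16 h compound exposure at 37C, 5% CO2; agonist direction fitted against DMSO baseline.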

Measured: AC50

CCOc1ccc(N)cc1
not listed: [7] | [8] | [9]
inactive: all other assays above

O=S(=O)(c1ccc(Cl)cc1)c1cc(Cl)c(Cl)cc1Cl
not listed: [4] | [9]
inactive: all other assays above

O=C(O)COc1ccc(Cl)cc1
inactive: [1] | [2] | [3] | [4] | [5]

BrCCCCBr
inactive: [1] | [2] | [9] | [4]

O=S1(=O)OC(c2cc(Br)c(O)c(Br)c2)(c2cc(Br)c(O)c(Br)c2)c2ccccc21
active: [7] 8.86 µM | [4] 52.4 µM
not listed: [3] | [9]
inactive: all other assays above

Clc1cnc(Oc2ccc(Oc3ncc(Cl)cc3Cl)cc2)c(Cl)c1
not listed: [3] | [9]
inactive: all other assays above

Cc1cc(Cl)ccc1OC(C)C(=O)O (centres undefined)
not listed: [3] | [9]
inactive: all other assays above

O=c1[nH]c2ccccc2n1C1CCN(CCCC(c2ccc(F)cc2)c2ccc(F)cc2)CC1
inactive: [6]
active: [1] 18.1 µM | [2] 13.8 µM and 30.1 µM | [7] 67.5 µM and 35.3 µM | [3] 83.6 µM and 43.4 µM | [4] 14.6 µM and 11.3 µM | [5] 84.6 µM and 43.2 µM | [8] 75.5 µM and 31.9 µM | [6] 19.8 µM

O=C(Cl)OCCOCCOC(=O)Cl
not listed: [4] | [5] | [7]
inactive: all other assays above

CCN(N=O)C(N)=O
inactive: [1] | [2] | [3] | [4] | [6]

OC(c1ccc(Cl)cc1)(c1ccc(Cl)cc1)c1cccnc1
inactive: [7] | [3] | [8]
active: [1] 67.7 µM | [2] 46.1 µM | [4] 60.5 µM | [5] 72.5 µM | [6] 70.9 µM

O=C(CCl)NCO
not listed: [3] | [7] | [8]
inactive: all other assays above

CC(=Cc1ccccc1)[N+](=O)[O-]
inactive: [2] | [7] | [5] | [6]
active: [1] 23.6 µM

CC(O)(CS(=O)(=O)c1ccc(F)cc1)C(=O)Nc1ccc(C#N)c(C(F)(F)F)c1 (centres undefined)
not listed: [9]
inactive: all other assays above

CN(C)c1ccc(N=O)cc1
active: [2] 70.1 µM and 70.5 µM | [4] 70.4 µM and 69.5 µM | [5] 83.8 µM and 86.6 µM | [6] 86.9 µM
inactive: [1] | [3] | [6]

N#CCCC(Br)(C#N)CBr (centres undefined)
inactive: [1] | [2] | [7] | [4] | [6]
active: [3] 70.8 µM

ClCCCCl
not listed: [3] | [6] | [9]
inactive: all other assays above

COC(=O)Nc1cccc(OC(=O)Nc2cccc(C)c2)c1
inactive: [1] | [2] | [3] | [4] | [8]

N#CCC#N
not listed: [4] | [7]
inactive: all other assays above

CC(C)CP(=S)(S)CC(C)C
inactive: [1] | [3] | [6]

COCCl
inactive: [1] | [9] | [3] | [4] | [6]

Cl[C@H]1OCCO[C@@H]1Cl
not listed: [2] | [8]
inactive: all other assays above

CCCCCCCCBr
inactive: [1] | [3] | [5] | [8]

CCNc1nc(NCC)nc(SC)n1
not listed: [2] | [6] | [8]
inactive: all other assays above

CCN(CCO)CCO
inactive: [1] | [2] | [8] | [6]

C=CCc1ccccc1O
not listed: [2] | [4] | [8]
inactive: all other assays above

CNC(=O)O/N=C/C(C)(C)S(C)(=O)=O
inactive: [1] | [2] | [4] | [5]

CN(C)[C@@H]1C(=O)C(C(N)=O)=C(O)[C@@]2(O)C(=O)C3=C(O)c4c(O)ccc(Cl)c4[C@@](C)(O)[C@H]3C[C@@H]12
inactive: [1] | [2] | [4] | [5] | [8]

CCCSP(=S)(OCC)Oc1ccc(SC)cc1 (centres undefined)
inactive: [1] | [4] | [5] | [6]

C[C@H]1C(=O)O[C@@H]2CCN3CC=C(COC(=O)[C@](C)(O)[C@]1(C)O)[C@H]23
inactive: [1] | [7] | [3] | [5] | [6]

CC(C)(C1CCC(O)CC1)C1CCC(O)CC1 (centres undefined)
inactive: [1] | [9] | [4] | [5]

C=C(C)[C@@H]1CC=C(C=O)CC1
not listed: [2] | [4] | [8]
inactive: all other assays above
